Drawing on PubChem BioAssay (EPA / NIEHS), this text covers outcome and AC50 for three compounds.

Structures are written as SMILES. Calls of active or inactive are those of the source. How the source made its calls: active means hit-call score of the fitted dose curve at least 0.9, where 1 is the maximum; inactive means score below 0.9.

Holding throughout (conditions): mRNA level, 48 h; actives raise or lower the signal
Read-out in assay [1]: Interleukin 6 Receptor (IL6R), IL6R (gene 3570)
Nature of the assay: LTEA_HepaRG_IL6R: Life Technologies and Expression Analysis (LTEA) Assay for Interleukin 6 Receptor (IL6R) using HepaRG (AID 2283510). An outline of the steps:
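HepaRG, 48 h exposure, 8-pt half-log series, top 100 uM, 0.5% DMSO vehicle, duplicates. Read-out: TaqMan qRT-PCR of IL6R transcript, housekeeping-gene normalized. Gain or loss fitted relative to DMSO baseline.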

Read-out in assay [2]: Potassium channel subfamily K member 1 (KCNK1), KCNK1 (gene 3775)
Nature of the assay: LTEA_HepaRG_KCNK1: Life Technologies and Expression Analysis (LTEA) Assay for Potassium channel subfamily K member 1 (KCNK1) using HepaRG (AID 2283511). An outline of the steps:
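HepaRG, 48 h exposure, 8-pt half-log series top 100 uM, 0.5% DMSO vehicle, duplicates. Readout: KCNK1 transcript by qRT-PCR (Fluidigm array), housekeeping-normalized; bidirectional curve fit relative to DMSO baseline.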

Read-out in assay [3]: Keratin 19 (KRT19), KRT19 (gene 3880)
Nature of the assay: LTEA_HepaRG_KRT19: Life Technologies and Expression Analysis (LTEA) Assay for Keratin 19 (KRT19) using HepaRG (AID 2283512). In a few lines: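 KRT19 transcript levels, measured by Fluidigm qRT-PCR against three housekeeping genes, are fitted for gain or loss of signal relative to DMSO. Human HepaRG cells receive test chemicals (top 100 uM, half-log steps, 0.5% DMSO) for 48 hours.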

Read-out in assay [4]: JUN Transcription Factor, JUN (gene 3725)
Description: LTEA_HepaRG_JUN: Life Technologies and Expression Analysis (LTEA) Assay for JUN Transcription Factor using HepaRG (AID 2283513). An outline of the steps: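 HepaRG, 48 h exposure, 8-pt half-log series top 100 uM, 0.5% DMSO, duplicate. JUN mRNA by qRT-PCR (Fluidigm), housekeeping-normalized (ACTB/GAPDH/POLR2A); bidirectional curve fit vs DMSO baseline.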

Read-out in assay [5]: Lipase C (LIPC), LIPC (gene 3990)
Description: LTEA_HepaRG_LIPC: Life Technologies and Expression Analysis (LTEA) Assay for Lipase C (LIPC) using HepaRG (AID 2283514). An outline of the steps:
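HepaRG, 48 h exposure, 8-pt half-log series from 100 uM in 0.5% DMSO, duplicates. Readout: LIPC mRNA by Fluidigm qRT-PCR, housekeeping-normalized (ACTB/GAPDH/POLR2A). Gain or loss fitted bidirectionally against DMSO baseline.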

Read-out in assay [6]: Lipoprotein lipase (LPL), LPL (gene 4023)
Description: LTEA_HepaRG_LPL: Life Technologies and Expression Analysis (LTEA) Assay for Lipoprotein lipase (LPL) using HepaRG (AID 2283515). An outline of the steps: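 HepaRG, 48 h exposure, 8-pt half-log dilutions from 100 uM, 0.5% DMSO vehicle, duplicates; qRT-PCR (Fluidigm array) of LPL mRNA vs housekeeping genes; bidirectional curve fit relative to DMSO baseline.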

Read-out in assay [7]: MicroRNA 122 (MIR122), gene 406906
Description: LTEA_HepaRG_MIR122: Life Technologies and Expression Analysis (LTEA) Assay for MicroRNA 122 (MIR122) using HepaRG (AID 2283516). Further: the transcript read is the microRNA miR-122. An outline of the steps:
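qRT-PCR read-out (TaqMan, Fluidigm array), normalized to three housekeeping genes; HepaRG cells dosed 48 h at 8 concentrations up to 100 uM in 0.5% DMSO, duplicate; gain or loss fitted against DMSO baseline.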

Read-out in assay [8]: matrix metalloproteinase-10 (MMP10), MMP10 (gene 4319)
Nature of the assay: LTEA_HepaRG_MMP10: Life Technologies and Expression Analysis (LTEA) Assay for matrix metalloproteinase-10 (MMP10) using HepaRG (AID 2283517). An outline of the steps: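 Transcript levels come from Fluidigm qRT-PCR normalized to three housekeeping genes, with curves fitted bidirectionally against 0.5% DMSO. Human HepaRG cells were dosed for 48 hours at concentrations up to 100 uM.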

Read-out in assay [9]: matrix metalloproteinase-3 (MMP3), MMP3 (gene 4314)
Nature of the assay: LTEA_HepaRG_MMP3: Life Technologies and Expression Analysis (LTEA) Assay for matrix metalloproteinase-3 (MMP3) using HepaRG (AID 2283519). In a few lines: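 qRT-PCR read-out of MMP3 mRNA (normalised to three housekeeping genes) in HepaRG liver cells after 48 h chemical exposure; 8-point half-log series, top 100 uM, 0.5% DMSO vehicle. Bidirectional curve fitting against DMSO baseline.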

Read-out in assay [10]: Paternally Expressed 10 (PEG10), PEG10 (gene 23089)
Description: LTEA_HepaRG_PEG10: Life Technologies and Expression Analysis (LTEA) Assay for Paternally Expressed 10 (PEG10) using HepaRG (AID 2283520). An outline of the steps:
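qRT-PCR read-out: PEG10 mRNA normalised to three housekeeping genes, fitted bidirectionally against 0.5% DMSO vehicle. HepaRG cells received test chemicals for 48 h in serum-free induction medium, 8 points, top 100 uM, half-log steps.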

Read-out in assay [11]: Nuclear factor NF-kappa-B p105 subunit (Homo sapiens) (UniProt P19838)
Nature of the assay: LTEA_HepaRG_NFKB1: Life Technologies and Expression Analysis (LTEA) Assay for Nuclear Factor Kappa B Subunit 1 (NFKB1) using HepaRG (AID 2283521).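 Further: differentiated human HepaRG liver cells in serum-free induction medium; TaqMan qRT-PCR transcript normalised to ACTB GAPDH and POLR2A housekeeping genes.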 In a few lines:
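HepaRG, 48 h exposure; 8-pt half-log series from 100 uM in 0.5% DMSO; duplicates. Readout: NFKB1 mRNA by qRT-PCR (Fluidigm arrays), housekeeping-normalized. Gain/loss fit vs DMSO baseline.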

Read-out in assay [12]: Protein phosphatase 2A (PPP2R4), PTPA (gene 5524)
Nature of the assay: LTEA_HepaRG_PPP2R4: Life Technologies and Expression Analysis (LTEA) Assay for Protein phosphatase 2A (PPP2R4) using HepaRG (AID 2283522). An outline of the steps:
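HepaRG, 48 h exposure, 8-pt half-log series from 100 uM, 0.5% DMSO vehicle, duplicates. Readout: PPP2R4 mRNA, Fluidigm qRT-PCR, housekeeping-normalized. Bidirectional curve fit vs DMSO baseline.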

Read-out in assay [13]: Phosphatase and tensin (PTEN), PTEN (gene 5728)
Nature of the assay: LTEA_HepaRG_PTEN: Life Technologies and Expression Analysis (LTEA) Assay for Phosphatase and tensin (PTEN) using HepaRG (AID 2283523). In a few lines: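 HepaRG, 48 h exposure, 8-pt half-log series from 100 uM top, 0.5% DMSO vehicle, duplicates. Readout: Fluidigm qRT-PCR of PTEN transcript; housekeeping normalization (ACTB, GAPDH, POLR2A). Gain or loss fitted relative to DMSO baseline.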

Read-out in assay [14]: Pyruvate Dehydrogenase Kinase 4 (PDK4), PDK4 (gene 5166)
Description: LTEA_HepaRG_PDK4: Life Technologies and Expression Analysis (LTEA) Assay for Pyruvate Dehydrogenase Kinase 4 (PDK4) using HepaRG (AID 2283525). In a few lines: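 HepaRG (human liver line), 48 h chemical exposure, 8-pt half-log CRC top 100 uM, 0.5% DMSO vehicle, duplicates. Readout: TaqMan qRT-PCR of PDK4 mRNA, housekeeping-normalized; gain/loss fit relative to DMSO baseline.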

Read-out in assay [15]: NAD(P)H dehydrogenase [quinone] 1 (NQO1), NQO1 (gene 1728)
Nature of the assay: LTEA_HepaRG_NQO1: Life Technologies and Expression Analysis (LTEA) Assay for NAD(P)H dehydrogenase [quinone] 1 (NQO1) using HepaRG (AID 2283526). In a few lines: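 qRT-PCR read-out (Fluidigm TaqMan), normalized to three housekeeping genes, after 48 h chemical exposure of HepaRG cells. Concentrations: eight points, top 100 uM, half-log steps, 0.5% DMSO vehicle. Gain or loss of signal fitted relative to DMSO.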

Read-out in assay [16]: Nuclear factor erythroid 2-related factor 2 (Homo sapiens) (UniProt Q16236)
Nature of the assay: LTEA_HepaRG_NFE2L2: Life Technologies and Expression Analysis (LTEA) Assay for Nuclear factor erythroid 2-related factor 2 (NFE2L2) Transcription Factor using HepaRG (AID 2283527).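 Further: TaqMan qRT-PCR transcript level normalised to ACTB GAPDH and POLR2A housekeeping genes.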 An outline of the steps:
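HepaRG, 48 h dosing, 8-pt half-log series from 100 uM in 0.5% DMSO, duplicates. Read-out: NFE2L2 mRNA by qRT-PCR (ACTB/GAPDH/POLR2A normalization). Bidirectional curve fit vs DMSO baseline.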

Read-out in assay [17]: succinate dehydrogenase complex iron sulfur subunit B (SDHB), SDHB (gene 6390)
Description: LTEA_HepaRG_SDHB: Life Technologies and Expression Analysis (LTEA) Assay for succinate dehydrogenase complex iron sulfur subunit B (SDHB) using HepaRG (AID 2283528). In a few lines: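 Readout is SDHB transcript level by qRT-PCR, normalised to three housekeeping genes and fitted bidirectionally against 0.5% DMSO vehicle. Human HepaRG cells were treated for 48 h at up to 100 uM.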

Read-out in assay [18]: Signal transducer and activator of transcription 3 (Homo sapiens) (UniProt P40763)
Nature of the assay: LTEA_HepaRG_STAT3: Life Technologies and Expression Analysis (LTEA) Assay for Signal transducer and activator of transcription (STAT3) using HepaRG (AID 2283529). An outline of the steps: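 HepaRG, 48 h exposure, 8-pt half-log series (top 100 uM), 0.5% DMSO vehicle, duplicates. Readout: STAT3 transcript by Fluidigm qRT-PCR, housekeeping-normalized; bidirectional fit vs DMSO baseline.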

Read-out in another assay: MYC, MYC (gene 4609)
Description: LTEA_HepaRG_MYC: Life Technologies and Expression Analysis (LTEA) Assay for MYC using HepaRG (AID 2283518). In a few lines:
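HepaRG, ~100,000 cells/well, collagen I; 48 h plating; serum-free induction medium; 48 h dosing, duplicate, 100 uM top, half-log, 0.5% DMSO; total RNA → qRT-PCR MYC; gain/loss fit vs DMSO.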

Read-out in assay [19]: solute carrier (SLC22A1), SLC22A1 (gene 6580)
Nature of the assay: LTEA_HepaRG_SLC22A1: Life Technologies and Expression Analysis (LTEA) Assay for solute carrier (SLC22A1) using HepaRG (AID 2283524).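 Further: differentiated human HepaRG liver cells in serum-free induction medium.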 In a few lines:
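qRT-PCR readout (TaqMan, Fluidigm arrays) of SLC22A1 transcript, normalized to three housekeeping genes; bidirectional curve fit relative to 0.5% DMSO vehicle. Differentiated human HepaRG cells, 48 h chemical exposure, top concentration 100 uM, half-log steps, eight points.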

Sequence of Signal transducer and activator of transcription 3 (Homo sapiens) (P40763 whole entry, looked up): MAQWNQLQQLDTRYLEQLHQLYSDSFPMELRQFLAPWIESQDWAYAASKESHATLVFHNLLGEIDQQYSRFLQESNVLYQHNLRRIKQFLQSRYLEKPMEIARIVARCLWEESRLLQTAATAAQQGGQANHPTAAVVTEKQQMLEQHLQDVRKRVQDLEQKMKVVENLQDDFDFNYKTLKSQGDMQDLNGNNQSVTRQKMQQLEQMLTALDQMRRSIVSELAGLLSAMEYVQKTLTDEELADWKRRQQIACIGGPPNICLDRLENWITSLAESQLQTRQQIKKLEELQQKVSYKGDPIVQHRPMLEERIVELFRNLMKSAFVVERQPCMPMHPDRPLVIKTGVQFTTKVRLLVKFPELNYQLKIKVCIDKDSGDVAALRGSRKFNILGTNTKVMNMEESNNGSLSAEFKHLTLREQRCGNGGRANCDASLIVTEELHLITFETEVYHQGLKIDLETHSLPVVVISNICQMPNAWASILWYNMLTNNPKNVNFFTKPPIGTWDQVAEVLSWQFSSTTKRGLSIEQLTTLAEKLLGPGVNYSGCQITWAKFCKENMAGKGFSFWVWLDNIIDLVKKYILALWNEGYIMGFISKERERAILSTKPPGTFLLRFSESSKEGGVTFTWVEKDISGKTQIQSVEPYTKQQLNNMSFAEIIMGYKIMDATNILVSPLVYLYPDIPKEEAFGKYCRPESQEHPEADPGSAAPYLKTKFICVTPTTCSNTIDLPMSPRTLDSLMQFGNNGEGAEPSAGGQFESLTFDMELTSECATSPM
Sequence of Nuclear factor erythroid 2-related factor 2 (Homo sapiens) (Q16236 whole entry, looked up): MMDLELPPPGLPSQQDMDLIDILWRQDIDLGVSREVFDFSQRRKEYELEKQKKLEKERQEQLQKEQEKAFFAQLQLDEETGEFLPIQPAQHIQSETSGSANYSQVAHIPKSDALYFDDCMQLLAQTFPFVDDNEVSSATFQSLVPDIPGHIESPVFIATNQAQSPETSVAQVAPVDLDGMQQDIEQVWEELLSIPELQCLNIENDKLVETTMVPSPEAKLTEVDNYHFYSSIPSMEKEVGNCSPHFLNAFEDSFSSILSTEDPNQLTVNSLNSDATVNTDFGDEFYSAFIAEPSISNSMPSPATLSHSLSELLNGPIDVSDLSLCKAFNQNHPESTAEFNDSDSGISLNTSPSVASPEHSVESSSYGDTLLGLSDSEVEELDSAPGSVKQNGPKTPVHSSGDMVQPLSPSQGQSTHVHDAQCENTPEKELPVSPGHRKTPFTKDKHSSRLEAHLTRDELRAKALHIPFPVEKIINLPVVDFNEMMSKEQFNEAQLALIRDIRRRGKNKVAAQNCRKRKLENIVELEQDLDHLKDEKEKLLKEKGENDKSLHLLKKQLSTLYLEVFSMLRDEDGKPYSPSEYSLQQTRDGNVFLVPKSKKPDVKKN
Sequence of Nuclear factor NF-kappa-B p105 subunit (Homo sapiens) (P19838 whole entry, looked up): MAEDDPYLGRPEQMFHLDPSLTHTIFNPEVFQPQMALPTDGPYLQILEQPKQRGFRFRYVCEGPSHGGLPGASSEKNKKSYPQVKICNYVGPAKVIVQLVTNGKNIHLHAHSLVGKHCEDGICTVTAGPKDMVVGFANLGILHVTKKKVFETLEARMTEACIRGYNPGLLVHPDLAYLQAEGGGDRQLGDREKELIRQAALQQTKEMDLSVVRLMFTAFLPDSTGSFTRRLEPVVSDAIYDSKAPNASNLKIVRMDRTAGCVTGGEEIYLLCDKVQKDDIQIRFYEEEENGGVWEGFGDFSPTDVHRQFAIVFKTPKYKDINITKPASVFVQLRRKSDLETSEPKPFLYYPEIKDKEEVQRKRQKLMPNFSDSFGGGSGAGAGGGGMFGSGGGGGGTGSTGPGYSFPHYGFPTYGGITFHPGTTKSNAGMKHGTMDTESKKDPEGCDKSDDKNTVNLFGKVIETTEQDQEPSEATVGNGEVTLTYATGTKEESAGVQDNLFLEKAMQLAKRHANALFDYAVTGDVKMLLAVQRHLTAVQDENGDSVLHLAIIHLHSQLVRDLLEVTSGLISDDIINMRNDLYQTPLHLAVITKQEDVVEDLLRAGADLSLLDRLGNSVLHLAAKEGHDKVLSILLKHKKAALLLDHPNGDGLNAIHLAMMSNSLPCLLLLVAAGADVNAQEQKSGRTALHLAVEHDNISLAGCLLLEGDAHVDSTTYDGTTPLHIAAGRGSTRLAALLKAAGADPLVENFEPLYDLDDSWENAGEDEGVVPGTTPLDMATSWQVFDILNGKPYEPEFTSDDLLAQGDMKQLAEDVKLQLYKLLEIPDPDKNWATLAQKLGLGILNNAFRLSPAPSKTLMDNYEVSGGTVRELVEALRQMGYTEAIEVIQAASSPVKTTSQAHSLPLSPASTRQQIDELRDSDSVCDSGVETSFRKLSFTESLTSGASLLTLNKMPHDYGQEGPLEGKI

Turning to `CCOc1nc(F)cc2nc(S(=O)(=O)Nc3c(Cl)cccc3Cl)nn12`, the outcome in assay [1], in [2], in assay [4], in [5], in assay [6] and in assay [7] was inactive. Moreover, the compound was called inactive in assay [8], in assay [10], in assay [11], in assay [12], in [13] and in assay [14]. Moreover, the result in [15], in assay [16], in [17] and in assay [18] was inactive. Besides, the results for the AC50 in assay [3] and in assay [9] were 9.92 µM (active) and 50 µM (active), respectively.

Turning to `COP(=S)(OC)Oc1ccc([N+](=O)[O-])c(C)c1`, the compound was classed as inactive in [1], in assay [2], in [3], in assay [4], in [5] and in assay [6]. Moreover, the outcome in assay [7], in assay [8], in assay [9], in assay [10], in [12] and in assay [13] was inactive. Also, the outcome in [14], in assay [15], in assay [16], in [17] and in assay [18] was inactive.

For `Cc1cc(C)nc(Nc2ccccc2)n1`, the result in [1], in assay [2], in assay [4], in assay [5], in assay [6] and in [7] was inactive. For the same compound, the outcome was “inactive” in assay [8]; “inactive” with MYC, MYC (gene 4609); “inactive” in assay [9]; “inactive” in assay [10]; “inactive” in assay [11]; “inactive” in assay [12]. In addition, the compound was called inactive in [13], in assay [14], in [15], in assay [16], in assay [17] and in assay [18]. Further, the half-maximal activity concentration (AC50) was 18.7 µM (active) in [3] and 9.92 µM (active) in assay [19].

The term AC50 denotes the midpoint of the concentration-response curve, whichever way the signal moves.
